Structures are written as SMILES. Some compounds were tested as several samples or in several runs, with calls that do not always agree. Activity calls are given as the source filed them. Rule for the calls: active = hit-call score of the fitted dose curve at least 0.9, where 1 is the maximum; inactive = score below 0.9.

Read-out in the assay: CYP2C9 (gene 1559)
In words: LTEA_HepaRG_CYP2C9: Life Technologies and Expression Analysis (LTEA) Assay for CYP2C9 using HepaRG (AID 2283484). Particulars: mRNA level, 48 h; actives raise or lower the signal. How it is done:
LTEA_HepaRG is a cell based, multiplexed-readout assay that uses HepaRG, a human liver cell line, with measurements taken at 48 hours after chemical dosing on a 96-well plate.LTEA_HepaRG_CYP2C9 is one of 102 assay component(s) measured in the LTEA HepaRG cell culture assay. It is a marker of NR mediated metabolism.Data from the assay component LTEA_HepaRG_CYP2C9 was analyzed into 1 endpoint. This assay endpoint, LTEA_HepaRG_CYP2C9, was analyzed with bidirectional fitting relative to DMSO as the negative control and baseline of activity. Using a type of inducible reporter, measures of mRNA induction for gain or loss-of-signal activity can be used to understand regulation of transcription factor activity. To generalize the intended target to other relatable targets, this assay endpoint is annotated to the cyp intended target family, where the subfamily is xenobiotic metabolism.
A total of 1060 chemcials from the ToxCast library were tested in eight-point concentration-response experiments. Cell culture and cytotoxicity assays were conducted at Thermo Fisher Scientific's Custom Services facility (Madison, WI). A single lot of human HepaRG cells (Thermo Fisher Scientific, Frederick, MD) was used for the cell culture experiments. 96-well format collagen type I coated plates of human HepaRG cells were prepared using established methods. Briefly, cryopreserved HepaRG cells were thawed, plated at a density of approximately 100,000 cells/well in HepaRG Thaw, Plate, and General Purpose media (HPRG770, Thermo Fisher Scientific), and incubated for 48 hours. 0.5% DMSO was selected as vehicle control to balance the requisite need of DMSO in HepaRG cultures to maintain differentiation (for example, baseline metabolism, proportions of hepatocytes vs. cholangiocytes), while enabling further hepatic receptor pathway activation (for example, PXR and CAR) in response to chemical exposure. 48 hours after plating, the culture medium was replaced with HepaRG Serum-Free Incudtion Media. Cells were exposed to each test chemical in duplicate and maintained in CO2 incubators for another 48 hours. Chemical plates were thawed to room temperature and 200x concentrations of treatment groups were prepared. 8-point conentration-reponse curves were made with the highest exposure at 100 uM, followed by half-log dilutions, all in 0.5% DMSO. Each test plate contained variouse controls, induction positive controls (1mM phenobarbital), cytotoxicity positive controls ([…] aflatoxin B1), vehicle controls (0.5% DMSO), and total lysis controls (0.5% DMSO). Cell morphology images were taken using an Essen IncuCyte FLR automated microscope, with six 96-well plates imaged in about 24 minutes. Images were captured and exported and JPEG files. Spent culture media was transfered to black-well plates for the LDH assay, and remaining media was sorted at -80 C for later use. Cells were treated with RLT buffer and frozen until shipped for gene expression analysis. Total RNA was isolated from the cell suspension in 75 uL of Buffer RLT (Qiagen, Germantown, MD 20874) by Quintiles/Expression Analysis (Durham, NC) using a custom isolation procedure. Total RNA from each plate well was transferred to a preamplification plate. Fluidigm's 96.96 Dynamic ArrayTM (Fluidigm, Amsterdam, the Netherlands) technology was used for gene expression analyses by quantitative reverse transcription polymerase chain reaction (qRT-PCR, performed by Quintiles/Expression Analysis, Durham, NC)89. Standard TaqManTM Assays (Applied Biosystems/ThermoFisher Scientific, Foster City, CA) were used to assess the expression of 93 genes selected based on their selectivity and sensitivity to important hepatic receptors known to be modulated by environmental chemicals; importance in human hepatocyte functionality; and hepatotoxicity. […]
Regarding `CCN(Cc1c(F)cccc1Cl)c1c([N+](=O)[O-])cc(C(F)(F)F)cc1[N+](=O)[O-]`, the result was inactive. Turning to `CCCCC(CC)COC(=O)c1ccccc1C(=O)O` (stereo not given), the result was inactive.

With `CCC(C)OC(=O)N1CCCCC1CCO` (stereo not given), the concentration at half-maximal activity (AC50) (usually the concentration at which the activity in the assay is half-maximal) was 4.74 µM (active).

As for `O=C(c1ccc(O)cc1O)c1ccc(O)cc1O`, the compound was called inactive. The same measure, in the same setting: for `C#CCOC(=O)[C@@H](C)Oc1ccc(Oc2ncc(Cl)cc2F)cc1` the value was “inactive”; for `CCCCOC(=O)[C@@H](C)Oc1ccc(Oc2ccc(C(F)(F)F)cn2)cc1`, “inactive”. `CCOC(=O)NCCOc1ccc(Oc2ccccc2)cc1`: the concentration at half-maximal activity (AC50) is 80 µM (active). With `CCCN(CCC)c1c([N+](=O)[O-])cc(C(F)(F)F)c(N)c1[N+](=O)[O-]`, the outcome was inactive. The same measure, in the same setting: for `CCCN(CCC)C(=O)SCC` the value was “inactive”. For the compound `Oc1ccc(C(c2ccc(O)cc2)C(Cl)(Cl)Cl)cc1`, the AC50 is 93.1 µM (active).

Consider `Cc1nn(C)c(Oc2ccccc2)c1C=NOCc1ccc(C(=O)OC(C)(C)C)cc1`, for which the AC50 is 20.1 µM (active). Regarding `COC(=O)CSc1cc(N=c2sc(=O)n3n2CCCC3)c(F)cc1Cl`, the result was inactive. Turning to `CCCCOCCOCCOCc1cc2c(cc1CCC)OCO2`, the half-maximal activity concentration (AC50) is 3.39 µM (active). Consider `C[C@]12CC[C@@H]3c4ccc(O)cc4C[C@@H](CCCCCCCCCS(=O)CCCC(F)(F)C(F)(F)F)[C@H]3[C@@H]1CC[C@@H]2O` (stereo not given in full), for which the AC50 is 28.7 µM (active). The same measure, in the same setting: for `O=C(Nc1ccc([N+](=O)[O-])cc1Cl)c1cc(Cl)ccc1O` the value was 3.21 µM (active). With `CC(C)(c1ccc(O)cc1)c1ccc(O)cc1`, the outcome was inactive and the AC50 was 9.92 µM (active). On to `CCOC(=O)COc1cc(-n2ncc(C(F)(F)F)c(C)c2=O)c(F)cc1Cl`, for which the outcome was inactive. Same read-out and setting: the value for `CCCCCOC(=O)COc1cc(N2C(=O)C3=C(CCCC3)C2=O)c(F)cc1Cl` was “inactive”. Regarding `CC(=O)[C@H]1CC[C@H]2[C@@H]3CCC4=CC(=O)CC[C@]4(C)[C@H]3CC[C@]12C`, the concentration at half-maximal activity (AC50) was 38.5 µM (active).

As for `CC(C)CCCCCCc1ccc(O)cc1`, the compound was called inactive. On to `OB(O)O`, for which the result was inactive. Consider `CCOC(=O)c1ccc(O)cc1`, for which the result was inactive.

For the compound `COCCO`, the outcome was inactive. In the case of `CCCOC(=O)NCCCN(C)C`, the call was inactive. With `S=C([S-])NCCNC(=S)[S-].[Mn+2]`, the AC50 is 2.23 µM (active). In the case of `O=C(O)C1(C(=O)Nc2ccc(Cl)cc2Cl)CC1`, the half-maximal activity concentration (AC50) is 71.9 µM (active). For the compound `CCOC(=O)C(C)Oc1ccc(Oc2cnc3cc(Cl)ccc3n2)cc1` (stereo not given), the result was inactive. For the compound `COC(=O)c1ccc(I)cc1S(=O)(=O)NC(=O)Nc1nc(C)nc(OC)n1`, the call was inactive.

Regarding `CC1(C)C(C=C(Cl)Cl)C1C(=O)OCc1cccc(Oc2ccccc2)c1` (stereo not given), the compound was classed as inactive. Consider `N#CSCSc1nc2ccccc2s1`, for which the half-maximal activity concentration (AC50) was 75.3 µM (active). For `O=C(O)c1ccccc1`, the call was inactive. The same measure, in the same setting: for `CCCOC(=O)c1ccc(C(=O)OCCC)nc1` the value was “inactive”; for `c1ccc2[nH]c(-c3cscn3)nc2c1`, “inactive”. With `CCCCOC(=O)C(C)Oc1ccc(Oc2ccc(C(F)(F)F)cn2)cc1` (stereo not given), the compound was called inactive.

In the case of `COc1c(Cl)ccc(Cl)c1C(=O)O`, the compound was called inactive. For the compound `CCOC(=O)C(C)Oc1ccc(Oc2nc3ccc(Cl)cc3o2)cc1` (stereo not given), the AC50 is 19.6 µM (active). As for `O=C(c1ccccc1)C1CCCCC1`, the outcome was inactive.

For the compound `CSC(=O)c1cccc2nnsc12`, the compound was called inactive. Same read-out and setting: the value for `CC(C)(C)[C@@H](O)[C@@H](Cc1ccc(Cl)cc1)n1cncn1` was “inactive”.

The values are drawn from PubChem BioAssay (EPA / NIEHS).
